The values below come from PubChem BioAssay (NCATS).

Results filed as inconclusive are left out. Entries that show only a call come without a potency. Calls of active or inactive are those of the source. The call rests on the fitted dose curve; in most records, active means well fitted curve in the direction sought with a large enough effect; inconclusive means small, poorly fitted or top-dose-only effect, or another doubt; inactive means no such curve, though single readings can be large; an effect the other way counts as inactive or inconclusive. Where a SMILES comes first, the peptide text is derived from it. [ ]: non-standard residue; d: D form. pGlu = O=C1CC[C@@H](C(=O)O)N1; Thz = O=C(O)[C@@H]1CSCN1

The first test concerns Zika virus NS2B-NS3 protease (unlinked complex). The test can be described thus: Primary screen GU Rhodamine qHTS for Zika virus inhibitors: Unlinked NS2B-NS3 protease assay (AID 1347159). Further: nearly all actives have a fitted effect of over 60% in size. Further: potency means the concentration at half of the fitted maximal effect. The note with it: Recombinant ZIKV NS2B-NS3 protease, Rhodamine110 substrate fluorescence; series mostly up to 107 µM. In outline:
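In dose–response format, inhibition of unlinked protease (25 nM) was measured with 1.5 microM bis-peptide Rhodamine110 substrate. Aprotinin served as the intraplate control.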
In general terms: Quantitative high-throughput screening tests each substance at several concentrations.
Turning to `CC(C(=O)O)c1ccc2c(c1)[nH]c1ccc(Cl)cc12` (stereo unspecified), the Potency is 35.5 µM (active).

With `O=C1CC[C@@H](C(=O)N2CSC[C@H]2C(=O)O)N1` ([pGlu]-[Thz]-OH), the Potency entry was “inactive”.

On to `C/C(=N\O)c1ccc(OCC(=O)N2CCCCC2)cc1`, for which the Potency entry was “inactive”.

As to `Cc1onc(-c2c(F)cccc2Cl)c1C(=O)N[C@@H]1C(=O)N2[C@@H]1SC(C)(C)[C@@H]2C(=O)O`, the Potency entry was “inactive”.

With `Cc1ccc2c(n1)Oc1ccc(C(C)C(=O)OCC(=O)N(C)C)cc1C2` (stereo unspecified), the Potency result was “inactive”.

`CC(=O)c1ccc(OCC(=O)N2CCCCC2)cc1`: the Potency entry was “inactive”.

As to `O=C(O)Cc1cccc(-c2cc(CCCCCCc3ccc(O[C@H]4O[C@H](CO)[C@@H](O)[C@H](O)[C@@H]4O)c(-c4cccc(CC(=O)O)c4)c3)ccc2O[C@H]2O[C@H](CO)[C@@H](O)[C@H](O)[C@@H]2O)c1`, the activity change, negative = inhibition was 17.6% [at 1.28 µM] (inactive).

`COc1cc(CNC(=O)CCCC/C=C/C(C)C)ccc1O`: the Potency result is “inactive”.

As for `CN1[C@@H]2CC[C@H]1CC(OC(c1ccccc1)c1ccccc1)C2` (stereo partly specified), the Potency entry is “inactive”.

For the compound `CC(=O)SCC(CC(=O)c1ccc(C)cc1)C(=O)O` (stereo unspecified), the Potency entry is “inactive”.

The test system of a further test is Zika virus NS2B-NS3 protease (linked construct). Kind of test: Primary screen NINDS Rhodamine qHTS for Zika virus inhibitors (AID 1347160). Further: nearly all actives have a fitted effect of over 55% in size. Further: potency means the concentration at half of the fitted maximal effect. As to conditions: purified NS2B-NS3 protease, Rhodamine110 substrate fluorescence; series mostly up to 57.1 µM. In outline: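 Each compound, titrated, sat 15 min with 25 nM linked protease before 1.5 microM Rhodamine110 substrate went in. Fluorescence gain over the next 15 min, in pH 8.0 Tris with Tween 20, gave Hill-fitted curves.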
As for `O=C1CC[C@@H](C(=O)N2CSC[C@H]2C(=O)O)N1` ([pGlu]-[Thz]-OH), the Potency result is “inactive”.

With `C/C(=N\O)c1ccc(OCC(=O)N2CCCCC2)cc1`, the Potency entry was “inactive”.

Take `Cc1onc(-c2c(F)cccc2Cl)c1C(=O)N[C@@H]1C(=O)N2[C@@H]1SC(C)(C)[C@@H]2C(=O)O`: the Potency result is “inactive”.

For `Cc1ccc2c(n1)Oc1ccc(C(C)C(=O)OCC(=O)N(C)C)cc1C2` (stereo unspecified), the Potency result was “inactive”.

In the case of `O=C(O)c1cc(O)c(O)c(O)c1`, the Potency is 49.3 µM (active).

Regarding `CC(=O)c1ccc(OCC(=O)N2CCCCC2)cc1`, the Potency result is “inactive”.

As to `O=C(O)Cc1cccc(-c2cc(CCCCCCc3ccc(O[C@H]4O[C@H](CO)[C@@H](O)[C@H](O)[C@@H]4O)c(-c4cccc(CC(=O)O)c4)c3)ccc2O[C@H]2O[C@H](CO)[C@@H](O)[C@H](O)[C@@H]2O)c1`, the activity change, negative = inhibition was 11.1% [at 0.684 µM] (inactive).

`COc1cc(CNC(=O)CCCC/C=C/C(C)C)ccc1O`: the Potency entry is “inactive”.

As to `CN1[C@@H]2CC[C@H]1CC(OC(c1ccccc1)c1ccccc1)C2` (stereo partly specified), the Potency result was “inactive”.

Consider `CC(=O)SCC(CC(=O)c1ccc(C)cc1)C(=O)O` (stereo unspecified), for which the Potency result was “inactive”.

The target in a further test is Lysine-specific demethylase 5B (Homo sapiens) (UniProt Q9UGL1). Kind of test: Optimization screen for KDM5B Histone Demethylases FDH coupled qHTS against the LOPAC library (AID 1347166). As to conditions: KDM5B demethylation, FDH-coupled NADH fluorescence (FDH is formaldehyde dehydrogenase); series mostly up to 57.5 µM. In outline: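 KDM5BDeltaAP (200nM final) in 50mM HEPES pH 7.5, 0.01% Tween-20 was preincubated with compound for 10 min at room temperature. A substrate mix of 12.5uM H3K4Me3, 25uM a-ketoglutarate, ascorbate, Fe2+, NAD+ and formaldehyde dehydrogenase was then added. NADH fluorescence (340/450 nm) was read initially and after 30 min.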
Chain of Lysine-specific demethylase 5B (Homo sapiens) (Q9UGL1 whole entry, looked up): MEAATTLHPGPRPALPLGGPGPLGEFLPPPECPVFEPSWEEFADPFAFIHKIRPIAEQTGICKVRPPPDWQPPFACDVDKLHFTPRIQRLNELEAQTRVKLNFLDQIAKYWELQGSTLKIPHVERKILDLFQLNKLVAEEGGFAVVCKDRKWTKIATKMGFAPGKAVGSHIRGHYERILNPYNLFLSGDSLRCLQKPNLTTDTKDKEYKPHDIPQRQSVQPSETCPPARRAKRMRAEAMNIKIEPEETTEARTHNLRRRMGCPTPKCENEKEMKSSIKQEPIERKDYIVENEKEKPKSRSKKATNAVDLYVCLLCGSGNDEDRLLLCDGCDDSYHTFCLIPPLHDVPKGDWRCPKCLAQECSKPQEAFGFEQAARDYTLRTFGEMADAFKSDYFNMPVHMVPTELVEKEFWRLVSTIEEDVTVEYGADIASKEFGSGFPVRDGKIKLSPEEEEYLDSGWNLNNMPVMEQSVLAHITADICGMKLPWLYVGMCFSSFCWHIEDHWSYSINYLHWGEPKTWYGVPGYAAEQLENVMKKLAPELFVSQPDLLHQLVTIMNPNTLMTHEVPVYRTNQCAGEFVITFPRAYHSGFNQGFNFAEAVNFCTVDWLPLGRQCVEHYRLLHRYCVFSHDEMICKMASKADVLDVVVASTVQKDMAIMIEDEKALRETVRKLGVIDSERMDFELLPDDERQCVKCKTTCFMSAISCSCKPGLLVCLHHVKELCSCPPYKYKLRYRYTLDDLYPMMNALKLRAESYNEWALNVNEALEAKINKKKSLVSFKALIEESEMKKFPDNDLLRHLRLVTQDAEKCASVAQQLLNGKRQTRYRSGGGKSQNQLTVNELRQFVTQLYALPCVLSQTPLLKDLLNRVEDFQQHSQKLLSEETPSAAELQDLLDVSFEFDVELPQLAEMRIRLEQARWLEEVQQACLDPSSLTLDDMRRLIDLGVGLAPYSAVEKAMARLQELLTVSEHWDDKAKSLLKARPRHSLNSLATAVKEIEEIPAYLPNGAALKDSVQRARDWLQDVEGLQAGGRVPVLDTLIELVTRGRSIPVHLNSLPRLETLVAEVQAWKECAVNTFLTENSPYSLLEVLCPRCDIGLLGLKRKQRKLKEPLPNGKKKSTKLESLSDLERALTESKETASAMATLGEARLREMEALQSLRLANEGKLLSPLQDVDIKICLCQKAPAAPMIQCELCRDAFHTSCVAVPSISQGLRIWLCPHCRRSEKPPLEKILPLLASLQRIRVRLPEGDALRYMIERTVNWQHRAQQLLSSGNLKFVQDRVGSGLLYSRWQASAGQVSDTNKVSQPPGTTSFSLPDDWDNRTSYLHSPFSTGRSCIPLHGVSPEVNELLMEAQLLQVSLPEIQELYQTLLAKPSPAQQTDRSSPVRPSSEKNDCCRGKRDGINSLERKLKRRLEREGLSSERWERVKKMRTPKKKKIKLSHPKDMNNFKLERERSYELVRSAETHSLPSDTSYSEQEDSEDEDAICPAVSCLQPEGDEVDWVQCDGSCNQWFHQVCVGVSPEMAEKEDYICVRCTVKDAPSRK
For `CN1CCC[C@H]1c1cccnc1`, the compound was called inactive.

As for `Cc1nc2sccn2c(=O)c1CCN1CCC(=C(c2ccccc2)c2ccc(F)cc2)CC1`, the compound was classed as inactive.

With `CCCCCC(O)c1cccc(OCc2ccc3ccccc3n2)c1` (stereo unspecified), the compound was called inactive.

Take `O=C(O)[C@@H]1C[C@@H](C(=O)O)N1`: the call was inactive.

For the compound `O=C(O)c1cc([N+](=O)[O-])ccc1NCCCc1ccccc1`, the call was inactive.

For the compound `Ic1ccc(N2CCN(Cc3c[nH]c4ncccc34)CC2)cc1`, the result was inactive.
